Compound activity (PubChem BioAssay)
MRP reversal – MRP-mediated drug resistance reversal; differential viability (reversal), % at 10 µM; AID 602; hit rate 0.04% among 85,000; H69AR cells + 2 uM doxorubicin, CellTiter-Glo, 72 h;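 active = viability drop by adding the cancer drug above about 55%, with treated viability meeting a 40% cutoff, limit read from the data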;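 also: larger differential means the compound sensitizes cells more to doxorubicin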
Cav3 T inh – inhibitors of human Cav3.2 T-type calcium channel; AID 449739; Cav3.2-expressing cells, Fluo-4 calcium fluorescence FDSS; active compounds read low; hit rate 4% among 100,000; B-score at 10 µM;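 active = single-dose well whose peak fluorescence ratio is a statistical outlier from its plate by either plate-standardised score or position-corrected B-score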
CD11b adhes inh – blocks human CD11b/CD18 adhesion to fibrinogen. inhibition, % at 10 µM. K562 CD11b/CD18 adhesion to fibrinogen, ATPlite luminescence; Mn2+ added to activate the integrin. hit rate 0.54% among 93,000. P05107+P11215. AID 1497;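 active = primary inhibition of 50% or more at 10 µM, then 40% or more on retest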
MRP1 act – activates MRP-1 | hit rate 0.61% among 140,000 | H69AR cells + doxorubicin, viability rescue, CellTiter-Glo | AID 799 | viability increase, % at 10 µM;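 active = viability gain under doxorubicin at or above a set limit, the compound median plus 3 SD, cut at about 4.7% in these data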;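 also: MRP-1 overexpressing cells given doxorubicin 25 µM after compound pretreatment; 18-22 h compound pretreatment then 72 h with doxorubicin before readout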
CD11b adhes enh – enhancers of human CD11b/CD18 binding to fibrinogen; activation, % at 10 µM; K562 CD11b/CD18 adhesion to fibrinogen, ATPlite luminescence; P05107+P11215; hit rate 0.07% among 93,000;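 active = 10 µM primary screen giving 50% or more activity, confirmed by 40% or more on retest at that dose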
Pyk2 oligo antag – antagonists of human Pyk2 oligomerization; Q293 cells, Pyk2 FERM NanoBiT luminescence; active compounds read low; z-score (the deposit names both 25 µM and 10 µM); AID 1347419; Q14289; hit rate 0.83% among 99,000;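 active = Z-score of -3 or lower, scaled per plate to the spread of control and sample wells; inactive = z-score above -3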;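 also: negative z-score means lost luminescence so less FERM oligomerization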
A number is an active result. Shown are actives, neighbours in structure and some others; about 4.1% of the full set was active somewhere.

How did Cc1ccc2nc(/N=C(\N)NC(=O)N3c4ccccc4Sc4ccccc43)nc(C)c2c1 do in these assays?
CD11b adhes inh: inactive; MRP1 act: 8.7; CD11b adhes enh: inactive

Results for NC1=NC(=O)/C(=C/c2cccs2)S1 ?
Cav3 T inh: inactive; CD11b adhes inh: inactive; MRP1 act: inactive; CD11b adhes enh: inactive; Pyk2 oligo antag: inactive

What do the screens show for `CC(C)CCN1CC(C(=O)NCCC2=CCCCC2)CC1=O` (stereo unspecified)?
MRP reversal: inactive; Cav3 T inh: inactive; CD11b adhes inh: inactive; MRP1 act: inactive; CD11b adhes enh: inactive; Pyk2 oligo antag: inactive

How did N#CCCn1cc(/C=N/O)c(-c2ccc(-c3ccccc3)cc2)n1 do in these assays?
MRP reversal: inactive; Cav3 T inh: inactive; CD11b adhes inh: inactive; MRP1 act: inactive; CD11b adhes enh: inactive; Pyk2 oligo antag: -4.1

What do the screens show for `COc1cccc(/C=N/NC(=O)C(=O)N2CCCC2)c1O`?
Cav3 T inh: inactive; CD11b adhes inh: inactive; MRP1 act: 5.4; CD11b adhes enh: inactive; Pyk2 oligo antag: inactive

What do the screens show for `CCOC(=O)c1c(-c2ccc(C)o2)csc1NC(=O)CSc1ncn[nH]1`?
MRP reversal: inactive; Cav3 T inh: inactive; CD11b adhes inh: inactive; MRP1 act: 6.8; CD11b adhes enh: inactive; Pyk2 oligo antag: inactive

What do the screens show for `COC(=O)c1ccccc1NC(=S)NC(NC(=O)c1ccco1)C(Cl)(Cl)Cl` (stereo unspecified)?
Cav3 T inh: inactive; MRP1 act: inactive; Pyk2 oligo antag: inactive

Results for O=C(c1ccc(Cn2cc(Br)cn2)o1)N1N=C(C(F)F)CC1(O)C(F)F (stereo unspecified) ?
Cav3 T inh: inactive; CD11b adhes inh: inactive; MRP1 act: inactive; CD11b adhes enh: inactive; Pyk2 oligo antag: inactive

Results for COC(=O)c1ccccc1NC(=O)CN1C(=O)c2ccccc2S1(=O)=O ?
MRP reversal: inactive; Cav3 T inh: inactive; CD11b adhes inh: inactive; MRP1 act: inactive; CD11b adhes enh: inactive; Pyk2 oligo antag: inactive

Results for COc1ccc(N2CCN(c3oc(COc4ccccc4)nc3C#N)CC2)cc1 ?
MRP reversal: inactive; Cav3 T inh: inactive; MRP1 act: inactive; Pyk2 oligo antag: inactive

What do the screens show for `Cc1oc(-c2ccccc2F)nc1CN1CCC(C(=O)NCc2ccco2)CC1`?
MRP reversal: inactive; Cav3 T inh: inactive; CD11b adhes inh: inactive; MRP1 act: inactive; CD11b adhes enh: inactive; Pyk2 oligo antag: inactive

How did CCN(CC)S(=O)(=O)c1cccc(-c2nnc(SCCOc3ccccc3)o2)c1 do in these assays?
MRP reversal: inactive; Cav3 T inh: -4.16; CD11b adhes inh: inactive; MRP1 act: inactive; CD11b adhes enh: inactive; Pyk2 oligo antag: inactive

What do the screens show for `COc1ccc(Br)cc1CNCCSc1nnnn1C`?
MRP reversal: inactive; Cav3 T inh: inactive; CD11b adhes inh: inactive; MRP1 act: inactive; CD11b adhes enh: inactive; Pyk2 oligo antag: inactive

What do the screens show for `Cc1ccc(C)c(OCCn2cc(/C=C(/C#N)C(=O)NCC3CCCO3)c3ccccc32)c1` (stereo unspecified)?
MRP1 act: inactive

Results for Cc1cc(-c2ccccc2)nc2[nH]n(-c3ccccc3)c(=O)c12 ?
MRP reversal: inactive; Cav3 T inh: inactive; CD11b adhes inh: inactive; MRP1 act: inactive; CD11b adhes enh: inactive; Pyk2 oligo antag: inactive

Results for Cc1ccc(CSC2=Nc3sccc3C3=NC(=O)CN23)cc1 ?
Cav3 T inh: inactive; MRP1 act: inactive; Pyk2 oligo antag: inactive

What do the screens show for `O=C(NC1CCCc2ccccc21)C1CCN(c2c3c(nc4ncnn24)CCC3)CC1` (stereo unspecified)?
Cav3 T inh: inactive; CD11b adhes inh: inactive; MRP1 act: inactive; CD11b adhes enh: inactive; Pyk2 oligo antag: inactive

What do the screens show for `CCCCCOc1ccc(C(=O)C(c2ccccc2)N2CCOCC2)cc1` (stereo unspecified)?
MRP reversal: inactive; Cav3 T inh: inactive; MRP1 act: inactive; Pyk2 oligo antag: inactive

What do the screens show for `O=C(NC1CCCC1)C(c1ccccc1)N(Cc1ccco1)C(=O)Cc1cccs1` (stereo unspecified)?
MRP reversal: inactive; Cav3 T inh: -6.2; MRP1 act: inactive; Pyk2 oligo antag: inactive

Results for COCCn1nnnc1C(c1ccccn1)N1CCN(c2cc(Cl)ccc2C)CC1 (stereo unspecified) ?
MRP reversal: inactive; Cav3 T inh: inactive; CD11b adhes inh: inactive; MRP1 act: inactive; CD11b adhes enh: inactive; Pyk2 oligo antag: inactive

What do the screens show for `Cc1ccc(OCC(=O)N2CCN(c3nnc(-c4ccccc4)c4ccccc34)CC2)cc1`?
MRP reversal: inactive; Cav3 T inh: -9.7; CD11b adhes inh: inactive; MRP1 act: inactive; CD11b adhes enh: inactive; Pyk2 oligo antag: inactive

What do the screens show for `O=C(CN(C(=O)c1ccccc1Cl)C1CCCCC1)Nc1ccc(Cl)c([N+](=O)[O-])c1`?
Cav3 T inh: -9.9; MRP1 act: inactive; Pyk2 oligo antag: inactive

How did Cc1cc(Nc2ccccc2)n(-c2ccccc2)n1 do in these assays?
MRP reversal: inactive; Cav3 T inh: -8.4; CD11b adhes inh: inactive; MRP1 act: inactive; CD11b adhes enh: inactive; Pyk2 oligo antag: inactive

How did Brc1ccccc1OCCCn1cnc2ccccc21 do in these assays?
MRP reversal: inactive; Cav3 T inh: inactive; CD11b adhes inh: inactive; MRP1 act: inactive; CD11b adhes enh: inactive; Pyk2 oligo antag: -3.9

Results for CCc1cccc(NC2c3ccccc3C(=O)N2c2ccc(C)cn2)c1 (stereo unspecified) ?
MRP reversal: inactive; Cav3 T inh: -4.4; CD11b adhes inh: inactive; MRP1 act: inactive; CD11b adhes enh: inactive

How did Cc1cccc(NC(=O)c2cccc(NS(=O)(=O)c3ccc(Cl)cc3)c2)c1 do in these assays?
Cav3 T inh: -9.6; CD11b adhes inh: inactive; MRP1 act: inactive; CD11b adhes enh: inactive; Pyk2 oligo antag: inactive

Results for CCCCc1ccc(NC(=O)C2CCCO2)cc1 (stereo unspecified) ?
MRP reversal: inactive; Cav3 T inh: inactive; MRP1 act: inactive; Pyk2 oligo antag: inactive

What do the screens show for `CCn1c(=O)c2c3c(sc2n2c(=S)[nH]nc12)CCC3`?
MRP reversal: inactive; Cav3 T inh: 3.61; CD11b adhes inh: inactive; MRP1 act: inactive; CD11b adhes enh: inactive; Pyk2 oligo antag: inactive

Results for CCCn1c(SCC(=O)Nc2ccccc2-c2ccccc2)nnc1-c1ccoc1C ?
MRP reversal: inactive; Cav3 T inh: -5.9; CD11b adhes inh: inactive; MRP1 act: inactive; CD11b adhes enh: inactive; Pyk2 oligo antag: inactive

Results for CCc1cc(C(=O)Cc2ccc(F)cc2)c(O)cc1O ?
MRP reversal: inactive; CD11b adhes inh: 103; MRP1 act: inactive; CD11b adhes enh: inactive

Results for COc1cccc(NC(=O)CSc2nc3ccccc3cc2Cc2ccccc2)c1 ?
Cav3 T inh: -4.01; MRP1 act: inactive; Pyk2 oligo antag: inactive

What do the screens show for `CC(C)c1ccc(S(=O)(=O)/N=C2/C=C(Sc3ncn[nH]3)C(=O)c3ccccc32)cc1`?
CD11b adhes inh: 102; MRP1 act: inactive; CD11b adhes enh: inactive

How did CCCCC(=O)Nc1sc(C(=O)N(CC)CC)c(C)c1C(=O)OC do in these assays?
MRP reversal: inactive; Cav3 T inh: inactive; MRP1 act: inactive; Pyk2 oligo antag: inactive

Results for O=C(CSc1nc2ccccc2o1)Nc1ccccc1N1CCCCCC1 ?
MRP reversal: inactive; Cav3 T inh: -6.58; MRP1 act: inactive; Pyk2 oligo antag: inactive
